Consider five compounds from PubChem BioAssay.

The nature of assay [1]: A549 cell viability effects, profiling panel, calcein-AM fluorescence, 48 h, basal (AID 1162). Also: test concentration not given here. The conditions noted are these: higher = more signal.
The nature of assay [2]: adipocyte viability effects, profiling panel, cell-based, 3T3-L1 adipocytes, calcein-AM fluorescence, 48 h, basal (AID 1163). Also: test concentration not given here. The conditions noted are these: 3T3-L1 adipocytes viability, higher = more signal.
Assay [3] in a line: HepG2 cell viability effects, profiling panel, calcein-AM fluorescence, 48 h, basal (AID 1164). Also: test concentration not given here. The conditions noted are these: higher = more signal.
A short description of assay [4]: MM1S cell viability effects, profiling panel, calcein-AM fluorescence, 48 h, basal (AID 1165).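 Also: viability of MM1S multiple myeloma cells under basal unstimulated conditions; test concentration not given here.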 The conditions noted are these: higher = more signal.
A short description of assay [5]: basal RPMI8226 viability, no added stimulus, profiling panel, cell-based, calcein-AM fluorescence, 48 h, PK04 Diversity Set (AID 1166).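 Also: cells grown under basal conditions without added stimulus; test concentration not given here.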 The conditions noted are these: RPMI8226 myeloma viability, higher = more signal.
A short description of assay [6]: basal HepG2 mitochondrial membrane potential changes, profiling panel, cell-based, JC-1 fluorescence, 24 h, 100 nL compound (AID 1167). Also: test concentration not given here. The following applies: higher = more signal.
The nature of assay [7]: basal 3T3-L1 adipocyte mitochondrial potential changes, profiling panel, cell-based, JC-1 fluorescence, 3T3-L1 adipocytes, 24 h, 100 nL compound (AID 1168). Also: test concentration not given here. The conditions noted are these: JC-1 mitochondrial fluorescence, higher = more signal, called active from +8 up or from −8 down.
Assay [8] in a line: basal RPMI8226 mitochondrial membrane potential changes, profiling panel, cell-based, JC-1 fluorescence, 24 h, 100 nL compound (AID 1169). Also: test concentration not given here. The following applies: RPMI8226 myeloma, JC-1 mitochondrial potential fluorescence, higher = more signal.
Assay [9] in a line: basal MM1S mitochondrial membrane potential changes, profiling panel, cell-based, JC-1 fluorescence, 24 h, 100 nL compound (AID 1170). Also: test concentration not given here. The conditions noted are these: higher = more signal.
Assay [10] in a line: A549 lung cancer cell viability effects, profiling panel, resazurin fluorescence, 24 h, PK04 Diversity Set (AID 1171). Also: test concentration not given here. The following applies: higher = more signal, called active from +8 up or from −8 down. (In general: The colour change of resazurin is a common sign of viable cells or microbes.)
Assay [11] is described as follows: HepG2 liver cancer cell viability effects, profiling panel, resazurin fluorescence, 24 h, PK04 Diversity Set (AID 1172). Also: test concentration not given here. The conditions noted are these: higher = more signal.
Assay [12] in a line: basal S. cerevisiae growth modulation, no modifier, primary screen, OD600, strain BY4716, 24 h, basal condition (AID 1173). The following applies: OD600, 24 h, higher = more signal, called active from +8 up or from −8 down.
The nature of assay [13]: MM1S myeloma cell viability, profiling panel, resazurin fluorescence, basal, 24 h, PK04 Diversity Set (AID 1174).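 Also: MM1S multiple myeloma cell line; test concentration not given here.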 The following applies: higher = more signal, called active from +8 up or from −8 down.
Assay [14] has as its target Dihydroorotate dehydrogenase (quinone), mitochondrial (Plasmodium falciparum (isolate 3D7)) (UniProt Q08210). Description: PfDHODH enzyme inhibitors, primary screen, biochemical, C-terminal His tag, absorbance 600 nm (AID 1175).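 Also: recombinant parasite enzyme with a five histidine tag at its C terminus; test concentration not given here.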 The conditions noted are these: DCIP absorbance 600 nm, higher = more signal, called active from +8 up or from −8 down.
Assay [15] in a line: P. aeruginosa biofilm formation inhibitors, primary screen, strain PAO1, LB-PBS medium, absorbance 600 nm (AID 1176). Also: test concentration not given here. The conditions noted are these: P. aeruginosa PAO1 growth/biofilm, A600, 12 h; higher = more signal.
Assay [16] is described as follows: S. cerevisiae RM11-1a growth modifiers, primary screen, strain RM11-1a, OD600, basal, 24 h (AID 1177).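 Also: cultures grown under basal conditions with no added stressor; test concentration not given here.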 The following applies: OD600, 24 h, higher = more signal, called active from +8 up or from −8 down.
A short description of assay [17]: E. coli acrAB mutant growth effects, primary screen, E. coli filamentation inducers, strain DRC39, OD650, 24 h (AID 1178).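 Also: growth measured as culture turbidity by optical density at 650 nm; test concentration not given here.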 The conditions noted are these: higher = more signal, called active from +8 up or from −8 down.
A short description of assay [18]: E. coli acrAB mutant growth effects, primary screen, E. coli filamentation inducers, strain DRC39, OD650, 48 h (AID 1179).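 Also: screen aims at cell division blockers that make cells filament.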 The following applies: E. coli DRC39 delta-acrAB growth, higher = more signal, called active from +8 up or from −8 down.
Assay [19] is described as follows: RPMI8226 myeloma cell viability, profiling panel, resazurin fluorescence, basal, 24 h, PK04 Diversity Set (AID 1180).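 Also: RPMI8826 multiple myeloma cell line at 5000 cells per well; test concentration not given here.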 The conditions noted are these: higher = more signal.
Assay [20] addresses E3 ubiquitin-protein ligase XIAP (Homo sapiens) (UniProt P98170). Description: XIAP binders, primary screen, biophysical, small-molecule microarray, fluorescence 635 nm (AID 1181).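 Also: score merges 667 nm emission and signal to noise over triplicate slides.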 The conditions noted are these: small-molecule microarray binding, higher = more signal.

The structures appear in SMILES notation. Where “and” joins values, the source holds several entries; their conditions need not be identical. Equal values may be shown once. Calls of active or inactive are those of the source. Unless noted, no rule for the calls is given here.

Dihydroorotate dehydrogenase (quinone), mitochondrial (Plasmodium falciparum (isolate 3D7)), sequence (Q08210 whole entry, looked up): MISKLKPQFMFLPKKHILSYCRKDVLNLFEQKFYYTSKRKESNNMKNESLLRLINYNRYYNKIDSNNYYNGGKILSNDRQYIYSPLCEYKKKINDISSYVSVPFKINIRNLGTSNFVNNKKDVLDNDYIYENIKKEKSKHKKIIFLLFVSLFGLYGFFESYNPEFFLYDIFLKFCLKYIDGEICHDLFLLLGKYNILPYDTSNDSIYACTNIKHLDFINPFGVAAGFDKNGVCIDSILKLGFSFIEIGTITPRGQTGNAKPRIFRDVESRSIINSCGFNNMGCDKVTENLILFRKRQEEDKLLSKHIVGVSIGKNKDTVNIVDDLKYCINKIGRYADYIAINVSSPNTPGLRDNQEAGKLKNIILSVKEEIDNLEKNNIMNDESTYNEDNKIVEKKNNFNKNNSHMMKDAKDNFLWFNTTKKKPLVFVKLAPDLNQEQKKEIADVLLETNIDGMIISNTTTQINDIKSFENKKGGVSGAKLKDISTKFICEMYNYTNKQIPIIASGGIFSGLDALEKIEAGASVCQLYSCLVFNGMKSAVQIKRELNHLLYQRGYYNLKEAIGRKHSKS
E3 ubiquitin-protein ligase XIAP (Homo sapiens), sequence (P98170 whole entry, looked up): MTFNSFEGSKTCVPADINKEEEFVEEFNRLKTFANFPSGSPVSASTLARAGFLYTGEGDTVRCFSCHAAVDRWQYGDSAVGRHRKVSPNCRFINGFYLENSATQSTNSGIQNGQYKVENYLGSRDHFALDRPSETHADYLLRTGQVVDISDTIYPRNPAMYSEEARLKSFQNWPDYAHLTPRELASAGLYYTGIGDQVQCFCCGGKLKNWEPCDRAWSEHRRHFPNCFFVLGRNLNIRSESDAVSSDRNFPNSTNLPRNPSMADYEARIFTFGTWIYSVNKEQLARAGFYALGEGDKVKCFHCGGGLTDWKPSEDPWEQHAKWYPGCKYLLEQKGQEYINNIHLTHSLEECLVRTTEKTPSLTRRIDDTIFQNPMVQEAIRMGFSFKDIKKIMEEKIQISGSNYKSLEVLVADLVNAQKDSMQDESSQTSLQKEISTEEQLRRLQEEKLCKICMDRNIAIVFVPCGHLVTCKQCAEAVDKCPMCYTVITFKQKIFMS

With `C=CCN(CCCC)C(=O)C(c1cccs1)N(CCOCCO)C(=O)/C=C\C(=O)O` (stereo not given), the z-score in assay [1] was 1.12 and 0.149; in [2], 0.185 and -0.242; in assay [3] it was 0.914 and 0.824; in [4] it was 1.04 and 1.56; in [5], 1.05 and -0.0726; in assay [6], 0.644 and 1.03. Besides, the z-score in [7] is 0.713 (inactive) and 0.0219 (inactive); in assay [8], 0.835 and 0.00316; in assay [9] it was -1.11 and -0.822; in assay [10], -0.557 (inactive) and -0.469 (inactive); in assay [11], -0.313 and -1.09; in [12], -0.8 (inactive) and 0.678 (inactive). Further, the z-score in assay [13] was -0.0247 (inactive) and -0.0815 (inactive); in assay [15], 0.0126 (inactive) and 0.177 (inactive); in assay [16] it was -1.34 (inactive) and -1.13 (inactive); in assay [17] it was 0.423 (inactive) and 0.0136 (inactive); in assay [18] it was 0.629 (inactive) and 0.633 (inactive); in assay [19], 0.0517 and 0.181. Besides, the composite z-score in [14] is -1.49 (inactive) and -0.811 (inactive); in [20], -0.352 and -0.234.

With `C=CCN(C(=O)C1N(C(C)(C)CO)C(=O)C2C(C(=O)O)C3C=CC21O3)c1ccc(OC)cc1` (stereo not given), the z-score in [1] is 0.396 and 0.242; in assay [2], 0.682 and -0.0179; in [3], -0.394 and -0.112; in assay [4], 0.925 and 0.494; in [5], 0.463 and 0.475; in assay [6], 0.414 and 0.332. Moreover, the z-score in assay [7] is 0.688 (inactive) and 0.702 (inactive); in assay [8], 0.9 and -0.286; in assay [9] it was 0.646 and 0.841; in assay [10], 0.377 (inactive) and 0.109 (inactive); in [11] it was 0.489 and -0.143; in [12], -0.684 (inactive) and 0.362 (inactive). The z-score is 1.01 (inactive) and 0.128 (inactive) in [13]; -0.786 (inactive) in assay [15]; 0.643 (inactive) and 1.4 (inactive) in assay [16]; 1.33 (inactive) and 0.347 (inactive) in [17]; 1.09 (inactive) and 0.546 (inactive) in assay [18]; 0.592 and -0.39 in assay [19]. The composite z-score in assay [14] is 0.2 (inactive) and -2.13 (inactive); in assay [20], -0.0771 and -0.0663.

As to `COC(=O)C1=C(C)N(Cc2ccccc2)C2=C3C(=O)N(c4ccccc4)C(=O)[C@@H]3[C@@](O)(C(=O)OC)C(=O)N2[C@@H]1c1ccccc1`, the z-score in assay [1] is 1.52 and 2.18; in assay [2], 0.0671 and 1.01; in assay [3] it was 0.286 and -0.126; in assay [4], -0.532 and 0.354; in assay [5] it was 0.585 and 1.26; in assay [6], 0.889 and 1.68. The z-score in assay [7] was 0.143 (inactive) and 1.26 (inactive); in [8] it was -0.87 and -0.111; in [9] it was 0.702 and 0.136; in [10] it was 0.497 (inactive) and 0.767 (inactive); in assay [11] it was 0.941 and 0.879; in assay [12], -1.31 (inactive) and -2.61 (inactive). The z-score in assay [13] is 0.463 (inactive) and 1.02 (inactive); in [15] it was -0.847 (inactive); in assay [16] it was -0.305 (inactive) and -1.62 (inactive); in [17], 0.284 (inactive) and 1.07 (inactive); in assay [18], -0.23 (inactive) and 1.2 (inactive); in assay [19] it was 0.698 and 0.334. Moreover, the composite z-score was -0.0764 (inactive) and -0.563 (inactive) in assay [14]; 0.122 and 0.0178 in [20].

Take `C=CC[C@@H](O)c1ccc(O)c2ccccc12`: the z-score in assay [1] is 0.292 and 0.405; in assay [2] it was -0.0851 and -0.0172; in assay [3], 0.23 and -0.354; in [4], -2.77 and -2.68; in [5] it was -3.06 and -4.28; in [6], -2.14 and -2.66. For the same compound, the z-score in assay [7] is 0.0544 (inactive) and -0.0565 (inactive); in [8] it was -0.887 and -0.994; in [9], -1.63 and -1.56; in assay [10], -0.308 (inactive) and -0.572 (inactive); in [11], 0.202 and -0.349; in assay [12], -17.2 (active) and -17.3 (active). Moreover, the z-score was -2.06 (inactive) and -2.1 (inactive) in [13]; 1 (inactive) and 1.33 (inactive) in [15]; -0.508 (inactive) and 0.0761 (inactive) in [16]; 1.2 (inactive) and -0.0099 (inactive) in assay [17]; 0.635 (inactive) and -0.379 (inactive) in [18]; -0.947 and -1.55 in assay [19]. Also, the composite z-score in assay [14] is -2.37 (inactive) and -3.1 (inactive); in assay [20], 0.205 and 0.0537.

Regarding `CO[C@H]1COC(=O)CC=C[C@H](C)[C@H](OC)COC(=O)[C@@H](C)COC(=O)CC=C[C@@H]1C`, the z-score in assay [1] was -0.26 and 0.27; in [2], 0.0599 and 0.0256; in assay [3], 0.0517 and 1.24; in assay [4], 0.183 and 0.0455; in [5], -0.409 and 0.728; in assay [6], 0.152 and 1.09. The z-score was -0.317 (inactive) and 0.125 (inactive) in assay [7]; -0.429 and 0.0879 in [8]; 0.688 and 0.438 in assay [9]; 0.211 (inactive) and -0.379 (inactive) in [10]; 0.492 and 0.464 in assay [11]; -0.415 (inactive) and -1.07 (inactive) in assay [12]. Moreover, the z-score in [13] was 0.429 (inactive) and 0.802 (inactive); in [15] it was -0.519 (inactive) and -0.118 (inactive); in [16], -0.436 (inactive) and -0.638 (inactive); in assay [17], 0.945 (inactive) and 1.12 (inactive); in [18], 0.658 (inactive) and 1.09 (inactive); in assay [19], 0.168 and 0.365. Further, the composite z-score is 0.175 (inactive) and 0.55 (inactive) in [14]; 0.0256 and -0.202 in assay [20].
